This passage reports Potency results from PubChem BioAssay AID624308 (National Center for Advancing Translational Sciences (NCATS), 2012).

The target of the assay is Peptidyl-prolyl cis-trans isomerase NIMA-interacting 1 (Homo sapiens) (UniProt Q13526). The experiment in a line: qHTS Assay to Find Inhibitors of Pin1: Hit Validation. The conditions noted are these: Pin1 FP peptide displacement, HiFluor488 probe. The source says:
The unique chemical properties of Pro allow for the adoption of two completely distinct amide bond conformations (cis and trans). Peptidyl-prolyl cis/trans isomerases (PPIases) are evolutionary conserved enzymes that catalyze cis/trans isomerization of peptidyl-prolyl peptide bonds. Distinct from all other PPIases such as cyclophilins and FK506-binding proteins (FKBPs), Pin1 binds a subset of phos.Ser/Thr-Pro-containing proteins using its protein-targeting WW domain and isomerizes only specific phos.Ser/Thr-Pro bonds, which cannot be effectively catalyzed by other known PPIases. […] The goal of this screen is to find small-molecule inhibitors of Pin1 using a fluorescence polarization competition assay. […]
Pin1 (0.6 uM) was dispensed into black, solid 1536-well plates at 2 uL/well in 10 mM HEPES (pH 7.5), 10 mM NaCl, 0.01% Tween20, 1 mM DTT, and 1% glycerol. […] The plates were measured on a ViewLux plate reader for fluorescence polarization signal using a 480/20 nM nm excitation filter and 540/25 nM nm S and P emission filters with a 20 second exposure. The %Activity was determined from the corrected fluorescence polarization values. […] Concentration-response curves were fitted to the signals arising from the resulting fluorescence polarization. […] Keywords: Peptidyl prolyl isomerase, Pin1, fluorescence polarization, MLSMR, MLPCN, NIH Roadmap, qHTS, NCGC
(Quantitative high-throughput screening tests each substance at several concentrations.)

Inconclusive results are not listed. Calls of active or inactive are those of the source. The call rests on the fitted dose curve; in most records, active means well fitted inhibition curve with a large enough effect; inconclusive means small, poorly fitted or top-dose-only effect; inactive means flat fitted curve, though single readings scatter.

Peptidyl-prolyl cis-trans isomerase NIMA-interacting 1 (Homo sapiens), sequence (Q13526 whole entry, looked up, the tested form may be a part): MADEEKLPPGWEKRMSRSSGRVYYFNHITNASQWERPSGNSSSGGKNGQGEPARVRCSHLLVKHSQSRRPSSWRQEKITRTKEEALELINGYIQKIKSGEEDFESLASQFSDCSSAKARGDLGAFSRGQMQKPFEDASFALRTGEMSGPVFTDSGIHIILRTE

For the compound `Cc1cc2c(C(C)C)c(O)c(O)c(C=O)c2c(O)c1-c1c(C)cc2c(C(C)C)c(O)c(O)c(C=O)c2c1O`, the Potency was 1690 nM (active).
